Inconclusive results are not listed. A call without a number means that no potency is given here. Unmarked numbers belong to inactive results. Active and inactive are the calls of the source. Calls follow the shape of the dose curve; as a rule, active = well fitted activation curve with a large enough effect in the repeat runs; inconclusive = weak or mixed curves; inactive = flat fitted curve, though single readings scatter.

A short description of the assay: A CellTox Green Cytotoxicity Assay to monitor cytotoxicity in HepG2 cells - 40 hour (AID 1224879). Also: nearly all actives have a fitted effect of over 40% in size. To be noted: CellTox Green fluorescence; series mostly up to 76.8 µM. The text has this:
National Center for Advancing Translational Sciences [NCATS]
NIH Chemical Genomics Center [NCGC]
U.S. Environmental Protection Agency [EPA]
National Institutes of Environmental Health Sciences [NIEHS]
National Toxicology Program [NTP]
Cell-based models are critical for drug discovery. Determining the natural cytotoxic effects resulting from test compounds is an essential research activity. A CellTox Green Cytotoxicity Assay to monitor cytotoxicity in real time of continues cell culture during 40 hours of the compound treatment was used to screen Tox21 10K library compounds in HepG2 cells. CellTox Green Cytotoxicity Assay is a nonlytic, homogeneous, biofluorescent method to measure cytotoxicity in cell culture after experimental manipulation. The assay system uses a proprietary asymmetric cyanine dye that is excluded from viable cells but preferentially stains the dead cell's DNA. […] Viable cells produce no appreciable increases in fluorescence. Therefore, the fluorescence signal produced by the binding interaction with dead cell DNA is proportional to cytotoxicity.
The mixture of HepG2 cell suspension and reagents were dispensed at 600cells/6 ul/well in 1536-well tissue culture treated black solid bottom plates using a Multidrop dispenser. After the assay plates were incubated at a 37 C/5% CO2 incubator for 5 hours, 23 nL of compounds dissolved in DMSO, positive and negative controls was transferred to the assay plate by a pintool work station. The plates were incubated at 37 C for 40 hours. The fluorescence intensity were measured at 0h, 8h, 16h, 24h, 32h and 40h time points using ViewLux plate reader during compound treatment.
With `NC(=O)NC1N=C([O][Al])NC1=O` (stereo not given), the Potency entry was “inactive”.

Take `Cc1ccc(C(=O)c2ccccc2)cc1`: the Potency result was “inactive”.

Consider `c1ccc2sc(SN3CCOCC3)nc2c1`, for which the Potency entry is “inactive”.

Take `CC(=O)Oc1cccc(C)c1`: the Potency entry is “inactive”.

Take `CC1=C(C/C=C(\C)CCC[C@H](C)CCC[C@H](C)CCCC(C)C)C(=O)c2ccccc2C1=O`: the Potency result is “inactive”.

For `CCN[C@H]1C[C@H](C)S(=O)(=O)c2sc(S(N)(=O)=O)cc21`, the Potency entry is “inactive”.

For `Nc1ccn([C@@H]2O[C@H](CO)[C@@H](O)[C@@H]2O)c(=O)n1`, the Potency entry was “inactive”.

`CO[C@@]1(NC(=O)C(C(=O)O)c2ccc(O)cc2)C(=O)N2C(C(=O)O)=C(CSc3nnnn3C)CO[C@@H]21` (stereo not given in full): the Potency result is “inactive”.

Consider `CC(=O)c1ccccc1[N+](=O)[O-]`, for which the Potency result is “inactive”.

With `N[C@H](C(=O)O)[C@@H](O)c1ccc(O)c(O)c1`, the Potency result is “inactive”.

Take `O=S(=O)(O)c1cccc2c(S(=O)(=O)O)cccc12`: the Potency result was “inactive”.

For `NCCCC[C@H](N[C@@H](CCc1ccccc1)C(=O)O)C(=O)N1CCC[C@H]1C(=O)O`, the Potency result is “inactive”.

`C=CN1CCCCCC1=O`: the Potency entry is “inactive”.

On to `Cc1nc(C2CCCCC2)c(-c2ccc(S(N)(=O)=O)c(F)c2)o1`, for which the Potency result was “inactive”.

For the compound `CNCCO`, the Potency result was “inactive”.

Regarding `O=C(O)CCSCCC(=O)O`, the Potency result is “inactive”.

For the compound `c1ccc(Cc2ccccc2)cc1`, the Potency entry was “inactive”.

For `CN(C)C(=O)Oc1ccc[n+](C)c1`, the Potency result is “inactive”.

With `Cc1ccc(-c2ccccc2C#N)cc1`, the Potency entry is “inactive”.

In the case of `CC(C)C[C@@H](N)C(=O)O`, the cytotoxicity increase is 0.791% [at 15.8 µM].

With `CCOC(=O)OC(C)OC1=C(C(=O)Nc2ccccn2)N(C)S(=O)(=O)c2ccccc21` (stereo not given), the Potency entry is “inactive”.

As for `CC[N+](CC)(CC)CCOc1cccc(OCC[N+](CC)(CC)CC)c1OCC[N+](CC)(CC)CC`, the Potency result is “inactive”.

Turning to `CCCn1cc[n+](C)c1C`, the Potency result was “inactive”.

Take `CN1CCN(c2cc3c(nn2)Oc2ccccc2N3C)CC1`: the cytotoxicity increase was -1.51% [at 15.8 µM].

As for `CC(C)(N)C#N`, the Potency result is “inactive”.

As to `CCOc1ccccc1OCC`, the Potency entry was “inactive”.

As to `CCCc1ncc(C[n+]2ccccc2C)c(N)n1`, the Potency result was “inactive”.

On to `NS(=O)(=O)Cc1noc2ccccc12`, for which the Potency entry was “inactive”.

Turning to `COc1c(N2CCNC(C)C2)c(F)cc2c(=O)c(C(=O)O)cn(C3CC3)c12` (stereo not given), the Potency result is “inactive”.

Consider `CN(C)C(=O)Oc1cccc([N+](C)(C)C)c1`, for which the Potency result is “inactive”.

As to `Cc1coc2ccccc2c1=O`, the Potency result was “inactive”.

Consider `NCCCC(N)(C(=O)O)C(F)F` (stereo not given), for which the Potency result was “inactive”.

With `CC(C)CCCO`, the Potency result was “inactive”.

For the compound `C[N+]1(CC2COC(c3ccccc3)(c3ccccc3)O2)CCCCC1` (stereo not given), the cytotoxicity increase was -0.954% [at 15.8 µM].

As for `CCCc1nn(C)c2c(=O)[nH]c(-c3cc(S(=O)(=O)N4CCN(C)CC4)ccc3OCC)nc12`, the Potency entry is “inactive”.

In the case of `C=CCCCCCCCCC(=O)OCC`, the Potency entry is “inactive”.

With `O=C1CCCCCCCCCCCCCCO1`, the Potency entry was “inactive”.

Regarding `CCOC(=O)c1cnc2c(cnn2CC)c1NN=C(C)C`, the Potency result was “inactive”.

As to `CC1=CCC(O)(C(C)C)CC1` (stereo not given), the Potency entry is “inactive”.

For the compound `CCOC(=O)C1=NOC(c2ccccc2)(c2ccccc2)C1`, the Potency result was “inactive”.

The values above are taken from PubChem BioAssay (Tox21).
